{"source": "PubChem BioAssay AID1645852", "about": "(National Center for Advancing Translational Sciences (NCATS), 2021)", "note": "The campaign covered roughly 1,200 compounds. About 160 (13%) were called active. Another 31% or so got no clear call; they are omitted. Not all results are given here. Unmarked numbers belong to inactive results. Calls follow the shape of the dose curve; as a rule, active = well fitted inhibition curve with a large enough effect; inconclusive = small, poorly fitted or top-dose-only effect; inactive = no such curve, though single readings can be large or run the other way. % is scaled to controls: 0 for no effect and ±100 for the full control effect; potency is read from the fitted curve at half-maximal effect."}
{"molecular_target": "Inositol hexakisphosphate kinase 1 (Homo sapiens) (UniProt Q92551)", "sequence (Q92551 whole entry, looked up)": "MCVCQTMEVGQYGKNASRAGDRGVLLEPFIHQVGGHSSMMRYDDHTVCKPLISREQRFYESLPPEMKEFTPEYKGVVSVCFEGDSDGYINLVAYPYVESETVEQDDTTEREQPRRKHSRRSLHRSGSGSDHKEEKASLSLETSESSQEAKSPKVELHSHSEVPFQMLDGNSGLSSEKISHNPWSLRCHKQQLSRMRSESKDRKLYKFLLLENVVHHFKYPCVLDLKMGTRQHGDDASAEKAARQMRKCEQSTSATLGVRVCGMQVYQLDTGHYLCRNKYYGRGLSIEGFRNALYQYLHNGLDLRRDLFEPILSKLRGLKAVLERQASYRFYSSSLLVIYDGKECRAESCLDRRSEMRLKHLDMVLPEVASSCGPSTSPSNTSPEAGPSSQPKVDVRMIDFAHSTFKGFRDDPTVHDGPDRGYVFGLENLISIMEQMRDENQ", "assay": "Confirmatory qHTS assay for small molecule inhibitors of Inositol hexaphosphate kinase 1 (IP6K1); also: nearly all actives have a fitted effect of over 65% in size", "conditions": "recombinant IP6K1 kinase, ADP-Glo luminescence, 2 h; series mostly up to 49 µM; activity change, negative = inhibition: at the top concentration", "text": "Assay Provider: Huijun Wei, M.S., Ph.D. School of Medicine, Johns Hopkins University, Baltimore, MD Inositol hexakisphosphate kinases (IP6Ks) catalyze pyrophosphorylation of inositol hexakisphosphate (IP6) into inositol 5-diphospho-1,2,3,4,6-pentakisphosphate (IP7), which is involved in numerous areas of cell physiology including glucose homeostasis, blood coagulation and neurological development. Inhibition of IP6Ks may be effective for the treatment of Type II diabetes, thrombosis, and psychiatric disorders. We performed a quantitative high throughput screen (qHTS) of 158,410 compounds for IP6K1 inhibitors using ankinase activity ADP-Glo Max assay. […] Medicinal chemistry SAR efforts in three chemical series identified potent IP6K1 inhibitors, which were further validated in an orthogonal LC-MS IP7 analysis.\nPROTOCOL TABLE SEQUENCE No. (e.g., 1, 2, 3, etc.); […] (e.g., Cells, Incubation, Reagent, etc.); VALUE and DESCRIPTION. 1. Reagent, 3 uL of 1.3 mM ATP and 130 uM IP6 mixture in assay buffer was dispensed to a white, 1536-well assay plate. 2. Compound, 23 nL of compounds of the top two doses (57.5 uM and 19.1 uM final concentration) of the libraries were dispensed into the mixture using the Kalypsis pintool. 3. Reagent, 1 uL of 2.4 uM IP6K1 was dispensed to the assay plates. 4. Incubation, 2 hr incubation at room temperature. 5. Reagent, 2 uL of ADP-Glo reagent was added to the wells. 6. Incubation, 1 hr incubation at room temperature. 7. Reagent, 4 uL or ADP-Glo substate was added to the wells. 8. Incubation, 45 min incubation at room temperature. 9. Detection, luminescence signal was detected using the ViewLux microplate imager (PerkinElmer)."}
{"smiles": "O=c1cc(-c2cccnc2)oc2c(-c3ccccc3O)nccc12", "activity change, negative = inhibition": "-25.6%"}
{"smiles": "CC1(C)CN(C(=O)c2ccc(-c3cccc4nc(NC(=O)C5CC5)nn34)cc2)C1", "activity change, negative = inhibition": "7.31%"}
{"smiles": "Cc1ccc(-c2nnc3ccc(-c4ccoc4)nn23)nc1", "activity change, negative = inhibition": "0.0128% [at 92.2 µM]"}
{"smiles": "CN(C)[C@@H]1C(=O)C(C(N)=O)=C(O)[C@@]2(O)C(=O)C3=C(O)c4c(O)ccc(Cl)c4[C@@H](O)[C@H]3C[C@@H]12", "activity change, negative = inhibition": "-16.3%"}
{"smiles": "Cc1ccc(-c2cc(C(=O)Oc3ccccc3Cl)no2)cc1C", "activity change, negative = inhibition": "30.1%"}
{"smiles": "CCc1ccccc1N1CC(c2nc3ccccc3n2CCCCOc2ccccc2)CC1=O", "note": "(centres undefined)", "activity change, negative = inhibition": "-0.175%"}
{"smiles": "CCc1ccccc1N1C(=O)CN(S(=O)(=O)CC)CC1(C)C(=O)NC1CCCCC1", "note": "(centres undefined)", "activity change, negative = inhibition": "22.6%"}
{"smiles": "Cc1ccc(NC(=O)c2cc(S(=O)(=O)NCCC3=CCCCC3)ccc2F)cc1C", "activity change, negative = inhibition": "4.86%"}
{"smiles": "CCOc1cccc2c1N[C@@H](c1ccc(C(=O)O)cc1)[C@H]1CC=C[C@@H]21", "Potency": "20.6 µM (active)"}
{"smiles": "CCCS(=O)(=O)c1ncc(Cl)c(C(=O)Nc2scc(-c3ccccc3)c2C(=O)OCC)n1", "activity change, negative = inhibition": "-6.72%"}
{"smiles": "O=c1c2ccccc2n(Cc2cccc(Cl)c2)c(=O)n1Cc1ccccc1", "activity change, negative = inhibition": "-4.11%"}
{"smiles": "CCOC(=O)c1ccc(NC(=O)CCS(=O)(=O)c2ccc(C)cc2)cc1", "activity change, negative = inhibition": "-10.6%"}
{"smiles": "COc1ccc(C2Cn3nnc(C(=O)N4CCN(C(=O)c5ccc(C)cc5C)CC4)c3CO2)cc1", "note": "(centres undefined)", "activity change, negative = inhibition": "4.29%"}
{"smiles": "C(=C\\c1ccccc1)/CN1CCN(c2nccc(-c3cccnc3)n2)CC1", "activity change, negative = inhibition": "-13.6%"}
{"smiles": "CC(C)(C)OC(=O)N1CCC(c2c(C(=O)N3CCc4ccccc4C3)cnn2-c2ccc(F)cc2)CC1", "activity change, negative = inhibition": "4.4%"}
{"smiles": "Cc1ccncc1C(=O)N1CCC2(CC1)CC(c1ccccc1)C(=O)N2C", "note": "(centres undefined)", "activity change, negative = inhibition": "-13.6%"}
{"smiles": "O=c1ncn(Cc2ccccc2)c2ccc(-c3ccoc3)nc12", "activity change, negative = inhibition": "-9.81%"}
{"smiles": "Cc1ccc(CNC(=O)CCc2c(C)nc3c(c(C)nn3-c3ccccc3)c2C)cc1", "activity change, negative = inhibition": "-6.31%"}
{"smiles": "Cc1ccc2c(c1)N(CC(=O)NCCCN1CCCCC1)C(=O)c1cccnc1O2", "activity change, negative = inhibition": "-8.72%"}
{"smiles": "COc1ccccc1N1CCN(S(=O)(=O)CCNC(=O)COc2ccc(F)cc2)CC1", "activity change, negative = inhibition": "0.724%"}
{"smiles": "CCOC(=O)c1ccc(CSc2nnc3cc(C)c4ccccc4n23)cc1", "activity change, negative = inhibition": "-13%"}
{"smiles": "COc1ccc2ncc3c(-c4ccc(C)c(C)c4)nn(CC(=O)NC4CCCC4)c3c2c1", "activity change, negative = inhibition": "26.6%"}
{"smiles": "O=C(OCCN1CCOCC1)c1cccnc1Nc1cccc(C(F)(F)F)c1", "activity change, negative = inhibition": "-19.8%"}
{"smiles": "Cc1ccc(-c2onc(C)c2C)cc1S(=O)(=O)Nc1ccccn1", "activity change, negative = inhibition": "-5.89%"}
{"smiles": "Cc1cccc(C(=O)N2CCC3(CC2)CC(c2ccccc2)CN(C)C3)n1", "note": "(centres undefined)", "activity change, negative = inhibition": "-16.6%"}
{"smiles": "CO[C@H]1C=CO[C@@]2(C)Oc3c(C)c(O)c4c(O)c(c(/C=N/N5CCN(C)CC5)c(O)c4c3C2=O)NC(=O)/C(C)=C\\C=C[C@H](C)[C@H](O)[C@@H](C)[C@@H](O)[C@@H](C)[C@H](OC(C)=O)[C@@H]1C", "activity change, negative = inhibition": "-21.3%"}
{"smiles": "COc1c(C)cnc(CN(C)C(=O)C2CC(=O)N(C3CCCC3)C2)c1C", "note": "(centres undefined)", "activity change, negative = inhibition": "0.975%"}
{"smiles": "C#C[C@]1(O)CC[C@H]2[C@@H]3CCC4=C/C(=N/O)CC[C@@H]4[C@H]3CC[C@@]21CC", "Potency": "1.84 µM (active)"}
{"smiles": "CCOC(=O)c1cc2c(=O)n3ccccc3nc2n(Cc2ccco2)c1=NC(=O)c1ccc(F)cc1", "activity change, negative = inhibition": "-13%"}
{"smiles": "CC1=C(C(=O)Nc2ccccc2Cl)C(c2cccs2)n2ncnc2N1", "note": "(centres undefined)", "activity change, negative = inhibition": "-29.2%"}
{"smiles": "CCOc1ccccc1NC(=O)C1CCCN(S(=O)(=O)c2cn(C)cn2)C1", "note": "(centres undefined)", "activity change, negative = inhibition": "-14.5%"}
{"smiles": "Cc1cc(C)c(/C=C2\\C(=O)Nc3ccccc32)[nH]1", "activity change, negative = inhibition": "-5.46%"}
{"smiles": "COc1cc(NC(=O)Nc2cccc(CNC(=O)O[C@H]3CCOC3)c2)ccc1-c1cnco1", "Potency": "8.2 µM (active)"}
{"smiles": "CCOc1ncccc1C(=O)N1CCN(Cc2ccccc2)CC(O)C1", "note": "(centres undefined)", "activity change, negative = inhibition": "-4.84%"}
